Assay results: PubChem BioAssay AID588494 (NMMLSC, 2011)
This is one part of the list. Calls of active or inactive are those of the source.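 Rule for the calls: active = response vs DMSO under 50%, meaning signal dropped by over half, treated as fluorescence quencher; inconclusive = no clear call, values can overlap the other calls; inactive = the rest.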

Assay: quenchers of FAM-labeled RNA aptamer fluorescence, confirmation, artefact control for GRK2 aptamer binding project, biochemical, single concentration, cherry pick 2, flow cytometry (AID 588494);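 note: labelled aptamer on streptavidin beads without GRK2 as a quench counter-screen; 100% = bead fluorescence of DMSO wells and lower means quenching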
Conditions: carboxyfluorescein RNA aptamer beads, flow cytometry quenching; at 10 µM; hits give low values

Fluorescence response vs DMSO, inactive:
O=C(NC1C2CC3CC(C2)CC1C3)c1ccc(N2CCNCC2)c([N+](=O)[O-])c1 (stereo not given) 101%
O=C(NCCCN1CCCCCC1)c1ccc(N2CCCC2=O)cc1 100%
Cc1ccc(S(=O)(=O)CC(=O)Nc2sc(C)c(C)c2C(N)=O)cc1 103%
CCN1CCN(C(=O)N[C@@H](C(=O)N[C@@H]2C(=O)N3C(C(=O)O)=C(CSc4nnnn4C)CS[C@H]23)c2ccc(O)cc2)C(=O)C1=O 99%
CCOCCc1c(O)nc(SCC(=O)NCc2ccco2)[nH]c1=O 100%
CCOCCCNC(=O)c1ccc(CS(=O)(=O)c2cccc(C(F)(F)F)c2)o1 103%
CC1CCN(C(=S)NC2CC3CCC2C3)CC1 (stereo not given) 99%
CC1Sc2ccc(S(=O)(=O)CCC(=O)NCc3ccccc3Cl)cc2NC1=O (stereo not given) 100%
COc1ccc(Cl)cc1NC(=O)CCS(=O)(=O)c1ccc(Br)cc1 101%
COc1ccc(Cl)cc1NC(=O)CCS(=O)(=O)c1cc2c(cc1C)NC(=O)CO2 98%
